# Several values for one entry are separate records, joined by “and”; a condition that tells them apart may be missing. Identical values can stand only once. Results filed as inconclusive are left out. Some structures have more than one record in an assay (separate samples or runs), and their calls can disagree. Activity calls are given as the source filed them. The calls were made as follows, unless noted: active = hit-call score of the fitted dose curve at least 0.9, where 1 is the maximum; inactive = score below 0.9.
# Assays:
# [1] = read-out: Monocyte Chemoattractant Protein-1 (MCP1), CCL2 (gene 6347); assay: BSK_SAg_MCP1: BioMAP Diversity Plus: SAg Assay for Monocyte Chemoattractant Protein-1 (MCP1) Biomarker Activity (AID 2283090); settings: primary human HUVEC with PBMC; actives raise or lower the signal
# How it was run: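 Values derive from bidirectional fitting of ELISA-measured MCP1 against DMSO controls. Readings were taken 24 h after dosing human vascular endothelial cells co-cultured with peripheral blood mononuclear cells under superantigen stimulation.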
# [2] = read-out: E-selectin (Homo sapiens) (UniProt P16581); assay: BSK_SAg_Eselectin: BioMAP Diversity Plus: SAg Assay for Eselectin Biomarker Activity (AID 2283091); settings: primary human HUVEC with PBMC; actives raise or lower the signal
# How it was run: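 Co-culture: HUVEC + PBMC. Dose compound; 24 h. ELISA for E-selectin. Bidirectional fit vs DMSO.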
# [3] = read-out: Monokine induced gamma interferon (MIG), CXCL9 (gene 4283); assay: BSK_SAg_MIG: BioMAP Diversity Plus: SAg Assay for Monokine induced gamma interferon (MIG) Biomarker Activity (AID 2283092); settings: primary human HUVEC with PBMC; actives raise or lower the signal
# How it was run: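 Values reflect bidirectional fitting of ELISA-measured MIG against DMSO vehicle, taken 24 h after dosing of a co-culture of human umbilical vein endothelial cells and peripheral blood mononuclear cells.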
# [4] = BSK_SAg_PBMCCytotoxicity: PBMC Cytotoxicity Assessment in the BioMAP Diversity Plus: SAg Assay (AID 2283093); settings: primary human HUVEC with PBMC;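 also: PBMC viability measured as Alamar Blue reduction fluorescence at 546/580 nm; fitted both ways against DMSO so a hit may be loss or gain of signal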;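 as to AC50: PBMC superantigen activated with SEB plus TSST-1 one hour after compound addition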
# How it was run: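 Alamar Blue reduction (6 h, 546/580 nm) reports PBMC cytotoxicity after 90 h superantigen activation (SEB, TSST-1; 20 ng/mL final each) with 1 h compound pre-treatment. Gain or loss of signal fitted versus DMSO.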
# [5] = read-out: Interleukin-8 (IL8), CXCL8 (gene 3576); assay: BSK_SAg_IL8: BioMAP Diversity Plus: SAg Assay for Interleukin-8 (IL8) Biomarker Activity (AID 2283094); settings: primary human HUVEC with PBMC; actives raise or lower the signal
# How it was run: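 Chemicals were dosed onto a human endothelial–PBMC co-culture, and IL-8 was quantified by ELISA after 24 h. Both increases and decreases were fitted relative to DMSO.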
# [6] = BSK_SAg_Proliferation: Cell Proliferation Assessment in the BioMAP Diversity Plus: SAg Assay (AID 2283095); settings: primary human HUVEC with PBMC;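 also: relative cell number as total protein by SRB absorbance in sub-confluent culture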
# How it was run: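 Absorbance of sulforhodamine B at 560 nm reports total protein in a human vascular endothelial/PBMC co-culture after 96 h chemical exposure. Gain or loss of signal is fitted in both directions against DMSO.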
# [7] = BSK_SAg_SRB: Viability Assessment in the BioMAP Diversity Plus: SAg Assay (AID 2283096); settings: primary human HUVEC with PBMC;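 also: cells read one day after compound addition; hits may be either gain or loss of signal compared with DMSO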
# How it was run: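 This overt-cytotoxicity endpoint quantifies protein in human endothelial/PBMC co-cultures at 24 h using SRB absorbance (560 nm) after trichloroacetic acid fixation. Values reflect signal change from the DMSO negative control, fitted bidirectionally.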
# [8] = target: human CYP19A1, CYP19A1 (gene 1588) (UniProt P11511); assay: NVS_ADME_hCYP19A1: NovaScreen (NVS) CYP450-related Enzyme Activity (ADME) Assay for human CYP19A1 (AID 2283098; active = hit-call score of the fitted dose curve at least 0.9, where 1 is the maximum;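 as to AC50: potency for inhibitors seen as loss of fluorescent enzyme signal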)
# Chain of human CYP19A1, CYP19A1 (gene 1588) (P11511 whole entry, looked up): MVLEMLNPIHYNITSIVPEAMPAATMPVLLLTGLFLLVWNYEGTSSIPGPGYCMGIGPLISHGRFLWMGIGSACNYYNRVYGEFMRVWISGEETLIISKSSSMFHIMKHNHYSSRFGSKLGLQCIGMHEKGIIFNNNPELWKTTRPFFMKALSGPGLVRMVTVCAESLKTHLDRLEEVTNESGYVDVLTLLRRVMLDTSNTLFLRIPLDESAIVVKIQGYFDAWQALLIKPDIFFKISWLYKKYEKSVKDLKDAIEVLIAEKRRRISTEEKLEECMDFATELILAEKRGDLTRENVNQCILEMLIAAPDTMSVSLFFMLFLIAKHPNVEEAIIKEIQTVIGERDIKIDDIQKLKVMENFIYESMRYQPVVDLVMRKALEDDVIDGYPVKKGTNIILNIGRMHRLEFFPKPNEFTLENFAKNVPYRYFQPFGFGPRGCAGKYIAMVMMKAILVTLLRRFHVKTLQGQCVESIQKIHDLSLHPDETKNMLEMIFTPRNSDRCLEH
# How it was run: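 Compounds were first screened at 10 uM in duplicate against purified enzyme, with a fluorogenic substrate and fluorescence intensity detection after 0.5 h. Inhibition appears as reduced signal against acetonitrile control.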
# [9] = target: human CYP1A1, CYP1A1 (gene 1543) (UniProt P04798); assay: NVS_ADME_hCYP1A1: NovaScreen (NVS) CYP450-related Enzyme Activity (ADME) Assay for human CYP1A1 (AID 2283100; active = hit-call score of the fitted dose curve at least 0.9, where 1 is the maximum)
# Chain of human CYP1A1, CYP1A1 (gene 1543) (P04798 whole entry, looked up): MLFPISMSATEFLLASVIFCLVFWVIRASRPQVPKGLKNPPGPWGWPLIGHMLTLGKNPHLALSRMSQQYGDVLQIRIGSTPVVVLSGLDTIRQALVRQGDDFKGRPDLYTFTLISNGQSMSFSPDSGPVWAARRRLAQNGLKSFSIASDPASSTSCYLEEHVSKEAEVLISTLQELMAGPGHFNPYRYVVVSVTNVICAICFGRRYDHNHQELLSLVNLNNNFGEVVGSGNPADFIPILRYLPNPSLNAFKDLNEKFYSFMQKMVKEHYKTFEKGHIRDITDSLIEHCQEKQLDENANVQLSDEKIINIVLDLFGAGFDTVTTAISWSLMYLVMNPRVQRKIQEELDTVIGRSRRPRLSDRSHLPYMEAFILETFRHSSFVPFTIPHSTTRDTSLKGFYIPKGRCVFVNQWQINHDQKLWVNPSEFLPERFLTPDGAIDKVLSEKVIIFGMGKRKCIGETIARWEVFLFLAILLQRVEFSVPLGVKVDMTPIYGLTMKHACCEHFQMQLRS
# How it was run: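 Recombinant hCYP1A1 + fluorogenic substrate, cell-free; 1 h; fluorescence read. Single-point 10 uM (duplicate) → concentration series, max 20 uM. Acetonitrile negative control.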
# [10] = target: human CYP2A6, CYP2A6 (gene 1548) (UniProt P11509); assay: NVS_ADME_hCYP2A6: NovaScreen (NVS) CYP450-related Enzyme Activity (ADME) Assay for human CYP2A6 (AID 2283099; active = hit-call score of the fitted dose curve at least 0.9, where 1 is the maximum)
# Chain of human CYP2A6, CYP2A6 (gene 1548) (P11509 whole entry, looked up): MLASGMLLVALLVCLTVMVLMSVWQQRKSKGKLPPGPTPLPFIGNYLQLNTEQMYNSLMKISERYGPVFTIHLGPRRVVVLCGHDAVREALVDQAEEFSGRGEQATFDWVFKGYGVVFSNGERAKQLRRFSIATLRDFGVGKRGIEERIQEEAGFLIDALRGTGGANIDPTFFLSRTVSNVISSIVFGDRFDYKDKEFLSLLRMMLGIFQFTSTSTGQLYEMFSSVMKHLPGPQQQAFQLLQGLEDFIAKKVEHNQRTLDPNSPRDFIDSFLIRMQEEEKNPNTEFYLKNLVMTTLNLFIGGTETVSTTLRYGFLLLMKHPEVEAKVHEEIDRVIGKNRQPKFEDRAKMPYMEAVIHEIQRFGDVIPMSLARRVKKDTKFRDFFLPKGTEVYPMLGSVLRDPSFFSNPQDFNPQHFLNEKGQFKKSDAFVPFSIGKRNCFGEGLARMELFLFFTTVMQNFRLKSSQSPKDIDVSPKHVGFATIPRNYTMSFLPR
# How it was run: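 Fluorescent substrate turnover by recombinant CYP2A6 (insect cell source), 0.5 h read. Screen: 10 uM, duplicate; threshold hits (e.g. 30% inhibition) → singleton concentration-response, top 20 uM. Positive and negative controls on every plate.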
# Chain of E-selectin (Homo sapiens) (P16581 whole entry, looked up): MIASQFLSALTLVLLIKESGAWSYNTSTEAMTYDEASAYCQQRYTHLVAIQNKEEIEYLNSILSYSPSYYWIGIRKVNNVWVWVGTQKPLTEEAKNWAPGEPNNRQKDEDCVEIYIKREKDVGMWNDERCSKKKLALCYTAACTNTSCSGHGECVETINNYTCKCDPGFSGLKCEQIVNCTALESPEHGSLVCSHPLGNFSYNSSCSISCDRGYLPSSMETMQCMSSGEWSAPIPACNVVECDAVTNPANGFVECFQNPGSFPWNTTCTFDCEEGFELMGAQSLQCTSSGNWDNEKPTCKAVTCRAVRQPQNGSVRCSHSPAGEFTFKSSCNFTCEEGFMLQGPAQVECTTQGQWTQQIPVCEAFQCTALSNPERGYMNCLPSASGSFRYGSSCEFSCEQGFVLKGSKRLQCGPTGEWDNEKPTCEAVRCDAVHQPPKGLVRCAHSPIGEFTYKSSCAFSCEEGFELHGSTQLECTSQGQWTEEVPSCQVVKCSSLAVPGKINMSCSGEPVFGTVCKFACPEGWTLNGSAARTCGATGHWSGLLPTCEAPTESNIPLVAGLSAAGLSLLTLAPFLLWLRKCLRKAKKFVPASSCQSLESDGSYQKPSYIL
smiles,measurement,setting,value
C#CCOS(=O)OC1CCCCC1Oc1ccc(C(C)(C)C)cc1 (configuration not stated),AC50,[1],7.84 µM (active)
same,AC50,[2],4.02 µM (active)
same,AC50,[3],16.7 µM (active)
same,AC50,[4],14.6 µM (active)
same,AC50,[5],1.92 µM (active)
same,AC50,[6],1.16 µM (active)
same,AC50,[7],10.8 µM (active)
same,outcome,[8],inactive
CC1COC(Cn2cncn2)(c2ccc(Oc3ccc(Cl)cc3)cc2Cl)O1 (configuration not stated),AC50,[1],23.8 µM (active)
same,AC50,[2],13.1 µM (active)
same,AC50,[3],31.3 µM (active)
same,AC50,[4],33.2 µM (active)
same,AC50,[5],15.8 µM (active)
same,AC50,[6],14.7 µM (active)
same,AC50,[7],29.6 µM (active)
same,AC50,[8],0.706 µM (active)
same,AC50,[9],1.63 µM (active)
CCNc1nc(Cl)nc(NC(C)C)n1,outcome,[1],inactive
same,AC50,[2],13.9 µM (active)
same,outcome,[3],inactive
same,outcome,[4],inactive
same,outcome,[5],inactive
same,outcome,[6],inactive
same,outcome,[7],inactive
same,outcome,[8],inactive
same,outcome,[9],inactive
CCCC1COC(Cn2cncn2)(c2ccc(Cl)cc2Cl)O1 (configuration not stated),outcome,[1],inactive
same,outcome,[2],inactive
same,outcome,[3],inactive
same,outcome,[4],inactive
same,outcome,[5],inactive
same,AC50,[6],20.7 µM (active)
same,outcome,[7],inactive
same,AC50,[8],2.04 µM (active)
same,outcome,[10],inactive
same,AC50,[9],7.82 µM (active)
COc1ccc(C(c2ccc(OC)cc2)C(Cl)(Cl)Cl)cc1,AC50,[1],27.1 µM (active)
same,AC50,[2],14.4 µM (active)
same,AC50,[3],30.7 µM (active)
same,AC50,[4],31.5 µM (active)
same,AC50,[5],11.9 µM (active)
same,AC50,[6],12 µM (active)
same,AC50,[7],14.9 µM (active)
same,AC50,[8],3.76 µM (active)
same,outcome,[8],inactive
CCCCC(CC)COC(=O)c1ccccc1C(=O)OCC(CC)CCCC (configuration not stated),outcome,[1],inactive
same,outcome,[2],inactive
same,outcome,[3],inactive
same,outcome,[4],inactive
same,outcome,[5],inactive
same,AC50,[7],5 µM (active)
same,AC50,[8],3.05 µM (active)
CNC(=S)S,outcome,[1],inactive
same,AC50,[2],27.5 µM (active)
same,outcome,[3],inactive
same,AC50,[4],14.7 µM (active)
same,outcome,[5],inactive
same,AC50,[6],11.9 µM (active)
same,AC50,[7],23.3 µM (active)
same,outcome,[8],inactive
CCc1nn(C)c(C(=O)NCc2ccc(C(C)(C)C)cc2)c1Cl,AC50,[1],20 µM (active)
same,AC50,[2],3.97 µM (active)
same,AC50,[3],34.7 µM (active)
same,AC50,[4],34.8 µM (active)
same,AC50,[5],5.02 µM (active)
same,AC50,[6],20 µM (active)
same,AC50,[7],29.4 µM (active)
CON(C)C(=O)Nc1ccc(Cl)c(Cl)c1,outcome,[1],inactive
same,outcome,[2],inactive
same,outcome,[3],inactive
same,outcome,[4],inactive
same,outcome,[5],inactive
same,outcome,[6],inactive
same,outcome,[7],inactive
same,outcome,[8],inactive
same,AC50,[9],3.72 µM (active)
COC(=O)N(OC)c1ccccc1COc1ccn(-c2ccc(Cl)cc2)n1,AC50,[1],4.97 µM (active)
same,AC50,[2],3.97 µM (active)
same,AC50,[3],11.9 µM (active)
same,AC50,[4],0.222 µM (active)
same,AC50,[5],2.92 µM (active)
same,AC50,[6],3.97 µM (active)
same,AC50,[7],8.48 µM (active)
same,outcome,[8],inactive
same,AC50,[9],1.87 µM (active)
CCCN(CCC)c1c([N+](=O)[O-])cc(S(N)(=O)=O)cc1[N+](=O)[O-],AC50,[1],34.8 µM (active) [middle of 4 runs]
same,AC50,[2],33.1 µM (active) and 31.4 µM (active) and 30 µM (active)
same,AC50,[3],39.5 µM (active) [middle of 4 runs]
same,AC50,[4],30.7 µM (active) [middle of 4 runs]
same,AC50,[5],39.7 µM (active) [middle of 4 runs]
same,AC50,[6],30.2 µM (active) [middle of 4 runs]
same,AC50,[7],32.3 µM (active) [middle of 4 runs]
CN(C)C(=S)SSC(=S)N(C)C,AC50,[1],28.7 µM (active)
same,AC50,[2],24.8 µM (active)
same,AC50,[3],36.6 µM (active)
same,AC50,[4],3.87 µM (active)
same,AC50,[5],18.6 µM (active)
same,AC50,[7],35.3 µM (active)
same,outcome,[10],inactive
O=C(O)COc1nc(Cl)c(Cl)cc1Cl,outcome,[1],inactive
same,outcome,[2],inactive
same,outcome,[3],inactive
same,outcome,[4],inactive
same,outcome,[5],inactive
same,outcome,[6],inactive
same,outcome,[7],inactive
CCOc1cc(Oc2ccc(C(F)(F)F)cc2Cl)ccc1[N+](=O)[O-],outcome,[1],inactive
same,AC50,[2],9.5 µM (active)
same,outcome,[3],inactive
same,outcome,[4],inactive
same,AC50,[5],12.5 µM (active)
same,AC50,[6],18.5 µM (active)
same,AC50,[7],13.3 µM (active)
N#CC(CCc1ccc(Cl)cc1)(Cn1cncn1)c1ccccc1 (configuration not stated),outcome,[1],inactive
same,outcome,[2],inactive
same,outcome,[3],inactive
same,outcome,[4],inactive
same,outcome,[5],inactive
same,AC50,[6],8.6 µM (active)
same,outcome,[7],inactive
same,outcome,[8],inactive
same,outcome,[9],inactive
CS/C(C)=N/OC(=O)N(C)SN(C)C(=O)O/N=C(\C)SC,AC50,[1],30.1 µM (active)
same,AC50,[2],31.4 µM (active)
same,AC50,[3],35.6 µM (active)
same,AC50,[4],8.27 µM (active)
same,AC50,[5],16 µM (active)
same,AC50,[6],5.3 µM (active)
same,AC50,[7],28.4 µM (active)
same,AC50,[9],10 µM (active)
CCOC(=O)CC(SP(=S)(OC)OC)C(=O)OCC (configuration not stated),outcome,[1],inactive
same,outcome,[2],inactive
same,outcome,[3],inactive
same,outcome,[4],inactive
same,outcome,[5],inactive
same,outcome,[6],inactive
same,outcome,[7],inactive
same,outcome,[8],inactive
same,AC50,[10],1.98 µM (active)
same,AC50,[9],2.87 µM (active)
C=CC1(C)OC(=O)N(c2cc(Cl)cc(Cl)c2)C1=O (configuration not stated),outcome,[1],inactive
same,outcome,[2],inactive
same,outcome,[3],inactive
same,outcome,[4],inactive
same,outcome,[5],inactive
same,outcome,[6],inactive
same,outcome,[7],inactive
same,outcome,[9],inactive
CCOC(=O)C(Cl)Cc1cc(-n2nc(C)n(C(F)F)c2=O)c(F)cc1Cl (configuration not stated),outcome,[1],inactive
same,outcome,[2],inactive
same,outcome,[3],inactive
same,outcome,[4],inactive
same,outcome,[5],inactive
same,AC50,[6],21.2 µM (active)
same,outcome,[7],inactive
same,AC50,[9],5.46 µM (active)
C=CCC1=C(C)C(OC(=O)C2C(C=C(C)C)C2(C)C)CC1=O (configuration not stated),AC50,[1],34.9 µM (active) [middle of 4 runs]
same,AC50,[2],32.6 µM (active) [middle of 4 runs]
same,AC50,[3],39.6 µM (active) [middle of 4 runs]
same,AC50,[4],34 µM (active) [middle of 4 runs]
same,AC50,[5],28.9 µM (active) [middle of 4 runs]
same,AC50,[6],30.9 µM (active) [middle of 4 runs]
same,AC50,[7],32.1 µM (active) and 32.7 µM (active) and 36.2 µM (active)
same,outcome,[7],inactive
same,outcome,[10],inactive
COP(N)(=O)SC (configuration not stated),outcome,[1],inactive
same,outcome,[2],inactive
same,outcome,[3],inactive
same,outcome,[4],inactive
same,outcome,[5],inactive
same,outcome,[6],inactive
same,outcome,[7],inactive
same,outcome,[8],inactive
CCNc1nc(Cl)nc(NCC)n1,outcome,[1],inactive
same,outcome,[2],inactive
same,outcome,[3],inactive
same,outcome,[4],inactive
same,outcome,[5],inactive
same,outcome,[6],inactive
same,outcome,[7],inactive
same,outcome,[9],inactive
Oc1ccccc1-c1ccccc1,outcome,[1],inactive
same,outcome,[2],inactive
same,outcome,[3],inactive
same,outcome,[4],inactive
same,outcome,[5],inactive
same,outcome,[6],inactive
same,outcome,[7],inactive
same,AC50,[8],4.05 µM (active)
CCOP(=S)(OCC)SCn1c(=O)oc2cc(Cl)ccc21,AC50,[1],28.4 µM (active)
same,AC50,[2],29.4 µM (active)
same,outcome,[3],inactive
same,outcome,[4],inactive
same,AC50,[5],26.8 µM (active)
same,AC50,[6],29 µM (active)
same,AC50,[7],31.9 µM (active)
same,outcome,[8],inactive
same,AC50,[10],0.683 µM (active)
same,AC50,[9],0.513 µM (active)
COP(=S)(OC)Oc1nc(Cl)c(Cl)cc1Cl,outcome,[1],inactive
same,AC50,[2],32 µM (active)
same,outcome,[3],inactive
same,outcome,[4],inactive
same,outcome,[5],inactive
same,AC50,[6],20 µM (active)
same,outcome,[7],inactive
same,outcome,[9],inactive
